Compound activity (PubChem BioAssay)
The sample as a whole holds a higher share of hits than the screen did.
D1 mod: allosterically modulates the human D1 dopamine receptor; P21728; HEK293 D1, CRE-luciferase, dopamine EC30 potentiation; actives deviate in either direction; B-score at 10 µM; 5.9% of 58,000 active;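 active = luminescence count or its row- and column-corrected plate score outside the 99.7% band of the plate's sample wells, on either side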
Pyk2 oligo antag: antagonists of human Pyk2 oligomerization | z-score (the deposit names both 25 µM and 10 µM) | 0.83% of 99,000 active | AID 1347419 | Q293 cells, Pyk2 FERM NanoBiT luminescence; stronger effect = lower value;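 active = Z-score of -3 or lower, scaled per plate to the spread of control and sample wells; inactive = z-score above -3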;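 note: negative z-score means lost luminescence so less FERM oligomerization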
DAT uptake mod: modulates human dopamine transporter uptake under cocaine; 1.3% of 110,000 active; Q01959; LLC-PK1 hDAT cells, [14C]-dopamine uptake with cocaine IC80; actives deviate in either direction; B-score at 10 µM;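 active = Z score or B-score, a plate-position-corrected score, falls beyond the plate's 99.7% confidence bounds, in either direction; inactive = both scores lie inside the 99.7% bounds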;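 note: scored against the spread of the other compound wells on the same plate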
Target sequence (Q01959 whole entry, looked up): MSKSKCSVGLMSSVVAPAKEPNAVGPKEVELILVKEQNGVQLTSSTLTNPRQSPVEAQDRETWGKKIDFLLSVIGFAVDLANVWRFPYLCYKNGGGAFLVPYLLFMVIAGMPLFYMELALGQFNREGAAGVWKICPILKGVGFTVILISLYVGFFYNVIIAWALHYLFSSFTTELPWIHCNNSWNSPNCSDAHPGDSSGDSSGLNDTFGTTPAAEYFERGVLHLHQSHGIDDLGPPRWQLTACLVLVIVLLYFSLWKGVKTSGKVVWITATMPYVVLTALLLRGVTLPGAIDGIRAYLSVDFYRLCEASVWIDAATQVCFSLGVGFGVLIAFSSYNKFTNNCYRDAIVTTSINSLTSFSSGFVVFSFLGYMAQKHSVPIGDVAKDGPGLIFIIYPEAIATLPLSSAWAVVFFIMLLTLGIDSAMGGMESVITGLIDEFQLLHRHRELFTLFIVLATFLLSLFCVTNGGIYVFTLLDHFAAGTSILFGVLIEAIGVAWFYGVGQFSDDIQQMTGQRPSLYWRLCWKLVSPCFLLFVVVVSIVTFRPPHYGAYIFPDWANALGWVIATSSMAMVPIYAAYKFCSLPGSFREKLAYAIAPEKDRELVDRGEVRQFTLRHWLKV
CD11b adhes enh: enhancers of human CD11b/CD18 binding to fibrinogen | K562 CD11b/CD18 adhesion to fibrinogen, ATPlite luminescence | activation, % at 10 µM | 0.07% of 93,000 active | P05107+P11215;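 active = 10 µM primary screen giving 50% or more activity, confirmed by 40% or more on retest at that dose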
CD11b adhes inh: blocks human CD11b/CD18 adhesion to fibrinogen; inhibition, % at 10 µM; 0.54% of 93,000 active; P05107+P11215; K562 CD11b/CD18 adhesion to fibrinogen, ATPlite luminescence; Mn2+ added to activate the integrin;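 active = primary inhibition of 50% or more at 10 µM, then 40% or more on retest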
FAK blocker: inhibitors of human focal adhesion kinase; Q05397; biochemical FAK kinase activity assay; inhibition, %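 (tested at 7 µM)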; 0.84% of 97,000 active; AID 727; in the data active = inhibition above about 19%;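 note: 0% = DMSO and 100% = reference compound high control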
Numbers without * were called inactive.

`CC1(C)Cc2nc3sc4c(=O)n(CC(=O)NCc5ccccc5)cnc4c3cc2CO1` gave Pyk2 oligo antag -0.45, DAT uptake mod -2.89* and FAK blocker 1.4.
Screening COCCn1c(-c2ccc(Cl)cc2)cnc1SCC(=O)NCCc1ccc(OC)c(OC)c1 returned CD11b adhes enh -1.6 and CD11b adhes inh 53.3*.
Cc1ccccc1-c1n[nH]c(=S)n1/N=C/c1c(C)nn(-c2ccccc2)c1C was read as CD11b adhes enh 12.6 and CD11b adhes inh -3.6.
`O=S(=O)(CCSc1nc2ccccc2s1)c1nc2ccccc2s1` gave Pyk2 oligo antag -2.07, DAT uptake mod -1.22, CD11b adhes enh -1.8, CD11b adhes inh 16.4 and FAK blocker 0.2.
`Nc1ccccc1-c1nnc(SCc2ccccc2F)[nH]c1=O` gave Pyk2 oligo antag 0.32, DAT uptake mod 1.1, CD11b adhes enh -2.0, CD11b adhes inh 18.6 and FAK blocker -5.3.
C/C(=N\NC(=O)C1CCCN(S(=O)(=O)c2ccccc2)C1)c1cccnc1 (configuration not stated) was read as Pyk2 oligo antag -0.71, DAT uptake mod 2.39*, CD11b adhes enh -2.8, CD11b adhes inh -10.3 and FAK blocker -8.1.
For CCOC(=O)N1CCN(C(=O)c2ccc3c(=O)n(Cc4ccccc4)c(=S)[nH]c3c2)CC1 the results were D1 mod 0.437, Pyk2 oligo antag 2.3, DAT uptake mod 0.313 and FAK blocker 2.1.
Screening CN(C)c1ccc(N/C=C/C(=O)c2ccccc2)cc1 returned D1 mod -4.44*, Pyk2 oligo antag -1.73, DAT uptake mod 0.231, CD11b adhes enh -8.4, CD11b adhes inh 74.2 and FAK blocker 1.3.
Screening CCCCCCn1c(NCC)nc2c1c(=O)n(C)c(=O)n2C returned D1 mod -0.819, Pyk2 oligo antag 0.87, DAT uptake mod -1.02, CD11b adhes enh -7.0, CD11b adhes inh 73.1* and FAK blocker -1.6.
For Cc1nn(-c2ccccc2)c(C)c1/C=N/NC(=O)c1cc(C(C)(C)C)[nH]n1 the results were Pyk2 oligo antag -1.47, DAT uptake mod 0.131, CD11b adhes enh -0.7, CD11b adhes inh -26.8 and FAK blocker 11.3.
`CCOC(=O)C(=CNc1cc(C)nn1-c1ccc(Cl)cc1)C(=O)OCC` gave Pyk2 oligo antag -1.53, DAT uptake mod 0.0199, CD11b adhes enh 0.3, CD11b adhes inh -11.5 and FAK blocker -1.6.
`CCOC(=O)C1=C(C)NC2=C(C(=O)CC(c3cccs3)C2)C1c1cccs1` (configuration not stated) gave Pyk2 oligo antag -3.33*, DAT uptake mod 0.898 and FAK blocker 21.3*.
`C=CCSc1nnc(-c2cc3c(C(F)(F)F)nn(C)c3s2)n1C` gave Pyk2 oligo antag -0.01, DAT uptake mod -8.83* and FAK blocker 0.6.
Cc1ccc(C(=O)NCc2ccco2)cc1S(=O)(=O)Nc1cccc(Cl)c1 was read as Pyk2 oligo antag -1.2, DAT uptake mod -0.065, CD11b adhes enh -2.9, CD11b adhes inh 16.8 and FAK blocker -0.8.
CCCOc1ccc([N+](=O)[O-])cc1C1NC(=S)NC(c2ccccc2)=C1C(=O)OCC (configuration not stated) was read as Pyk2 oligo antag -4.08*, DAT uptake mod -0.36 and FAK blocker -4.6.
`COC(=O)c1c(NC(=O)c2nc3ncccn3n2)sc(C(=O)N(C)C)c1C` gave D1 mod 1.25, CD11b adhes enh 2.2 and CD11b adhes inh -16.7.
`CC(C)Cc1nc(N2CCN(C(=O)c3ccccc3)CC2)c(C#N)c2c1CCC2` gave Pyk2 oligo antag -1.09, DAT uptake mod 0.0684 and FAK blocker -10.4.
For Cc1ccc2[nH]c(=O)c(C(c3nnnn3CC3CCCO3)N3CCCc4ccccc43)cc2c1 (configuration not stated) the results were D1 mod 1.28, Pyk2 oligo antag 0.46, DAT uptake mod 0.84, CD11b adhes enh -1.0, CD11b adhes inh -2.8 and FAK blocker -1.9.
For COc1ccc(S(=O)(=O)N2CCCC(C(=O)O)C2)cc1 (configuration not stated) the results were D1 mod -2.62*, Pyk2 oligo antag 0.38, CD11b adhes enh -3.3, CD11b adhes inh -5.0 and FAK blocker -2.5.
